According to PubChem BioAssay (NCI):
About 83,000 compounds went through this panel and 20% of them were active in at least one assay; those are over-represented in the sample as a whole.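 Testing used 96-well plates and a 48-hour single-concentration exposure. Example: -40 means 40% of the starting cells died.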 A number with no mark means an inactive call. The source made the active and inactive calls. Rule for the calls: active = growth percent below 10; inactive = the rest.

What was measured:
Assay in all cases: NCI-60 one-dose screen, 48 h (100 = growth as untreated, 0 = no growth, -100 = all killed)
Settings in all cases: 10 µM unless noted
[1] = test system: NCI-H23 lung
[2] = test system: NCI-H226 lung
[3] = test system: NCI-H322M lung
[4] = test system: HOP-62 NSCLC
[5] = test system: NCI-H460 lung
[6] = test system: HOP-92 NSCLC
[7] = test system: NCI-H522 lung
[8] = test system: 786-0 renal
[9] = test system: COLO 205 colon
[10] = test system: DU-145 prostate
[11] = test system: K-562 leukemia
[12] = test system: MALME-3M melanoma
[13] = test system: MDA-MB-231 breast
[14] = test system: RXF 393 renal
[15] = test system: SF-268 CNS
[16] = test system: SF-295 CNS
[17] = test system: SF-539 CNS
[18] = test system: UACC-257 melanoma
[19] = test system: M14 melanoma
[20] = test system: A549/ATCC NSCLC

Compound	growth [1]	growth [2]	growth [3]	growth [4]	growth [5]	growth [6]	growth [7]	growth [8]	growth [9]	growth [10]	growth [11]	growth [12]	growth [13]	growth [14]	growth [15]	growth [16]	growth [17]	growth [18]	growth [19]	growth [20]
CNCCCNc1nc2ccccc2c2c(=O)c3cc(Cl)ccc3sc12	70.1%	101%	70.4%	60.5%	-70.5% (active)	9.37% (active)	17.6%	52.7%	-84.4% (active)	-8.94% (active)	-70.1% (active)	17.6%	-58.8% (active)	61.1%	53.8%	62.6%	70.8%	92.8%	-57.2% (active)	–
COc1cc2c(c(OC)c1OC)C(=O)CC(c1cccc(C(=O)Nc3ccccc3Br)c1)O2 (stereo not given)	102%	86%	98.1%	97.1%	110%	68.4%	69.9%	88%	95.4%	83.7%	74.1%	99.6%	91.1%	110%	73.8%	98.1%	90.4%	92.7%	91.1%	–
COc1ccc2cc(C(=O)N3CCC([C@@H](C)C(=O)NCc4ccc5c(c4)OCO5)CC3)[nH]c2c1	26.3% [50 µM]	-5.97% [50 µM] (active)	86.7% [50 µM]	-1.78% [50 µM] (active)	41.9% [50 µM]	-17.6% [50 µM] (active)	-6.66% [50 µM] (active)	-10.5% [50 µM] (active)	–	60.5% [50 µM]	77.2% [50 µM]	44.2% [50 µM]	34.1% [50 µM]	-1.62% [50 µM] (active)	32.9% [50 µM]	48.1% [50 µM]	41.1% [50 µM]	77.8% [50 µM]	65.2% [50 µM]	53.7% [50 µM]
O=C(Nc1ccc(Nc2ccncc2)cc1)c1ccc(Nc2ccnc3ccc([N+](=O)[O-])cc23)cc1	86.9%	89.8%	116%	113%	68.2%	87.7%	102%	99.2%	131%	103%	80.5%	114%	80.5%	116%	97.6%	106%	85.5%	101%	108%	–
Oc1ccc(-c2nc3ccc4[nH]ncc4c3c3c2CCCC3)c(F)c1	29.5%	56.4%	37.8%	35.7%	29%	68.9%	-4.04% (active)	29.4%	77.4%	37%	19.5%	24.9%	59.9%	16%	36.5%	43.6%	15.6%	44.5%	16.7%	–
Clc1ccc(-c2cc(-c3ccccc3)nc(N3CCN(CCCNc4ccnc5cc(Cl)ccc45)CC3)n2)cc1	69%	45.9%	28.2%	82.1%	-12.8% (active)	26.6%	9.55% (active)	-73.2% (active)	–	19.2%	-14.7% (active)	-32.8% (active)	-51.7% (active)	-60.5% (active)	13.5%	39.6%	-65.7% (active)	39.2%	-51.8% (active)	43.6%
Nc1cc(Br)cc2c1[nH]c(=O)c1ccccc12	83.4%	91.9%	109%	102%	93.4%	77.6%	98.1%	101%	106%	106%	92.5%	124%	102%	103%	106%	108%	112%	94.7%	114%	–
CCOc1ccc(/C=C/C(=O)c2cccc(OCCCOc3cccc(C(=O)/C=C/c4ccc(OCC)cc4)c3)c2)cc1	83.9%	73.8%	84.5%	107%	65.4%	91.6%	74%	100%	116%	82.8%	69.9%	100%	83.3%	105%	85.3%	76.4%	110%	82.7%	69%	–
COC(=O)[C@@]1(C)CC[C@]2(C)CC[C@]3(C)C4=CC=C5C(=CC(=O)C(O)=C5C)[C@]4(C)[C@@H](O)C[C@@]3(C)[C@@H]2C1	49.2%	98.7%	96.8%	89.7%	63.6%	-3.8% (active)	-24.2% (active)	-30.3% (active)	–	21.3%	8.3% (active)	7.58% (active)	-0.344% (active)	-35.1% (active)	62.5%	74.8%	-8.84% (active)	32%	7.16% (active)	88.3%
COC(=O)[C@]1(C)CCC[C@]2(C)[C@H]3C[C@@H]4[C@H]5[C@@H]6CC/C(=N\OCC/C(N)=N/O)[C@H]5[C@@]3(CC[C@H]21)CC4(C(C)C)O6	73.4%	83.7%	82.2%	80.8%	67.5%	65%	54.7%	86.2%	72.1%	71.5%	79.3%	82.1%	61.2%	42.5%	72.9%	72.7%	79.2%	80.4%	72.6%	–
Nc1nc(C(=O)N/N=C/c2ccc(F)cc2)nn1-c1ccc(S(N)(=O)=O)cc1	101%	99%	91.1%	98.8%	106%	98.9%	88.8%	97.2%	112%	104%	103%	89.2%	96.4%	95.5%	95.7%	102%	98.9%	103%	99.5%	–
N#CC1=C(N)Oc2c(sc3c(F)cccc23)C1c1ccc([N+](=O)[O-])cc1 (stereo not given)	-4.82% (active)	3.23% (active)	-24.2% (active)	-33.4% (active)	-26.8% (active)	-47.5% (active)	-26.3% (active)	-18.6% (active)	-41.7% (active)	3.51% (active)	1.99% (active)	-24.3% (active)	-66.2% (active)	-57.3% (active)	-23.1% (active)	-70.3% (active)	-79.2% (active)	-17.2% (active)	-50.9% (active)	–
CCCn1c(=S)sc2c(NNC(C)=O)nc(C)nc21	99.3%	97.1%	101%	78.3%	101%	89.4%	90.9%	92.2%	126%	134%	68.8%	101%	103%	98.5%	111%	121%	90.6%	91.7%	108%	–
O=C(/C=C/c1ccccc1)N(C1CCCCC1)C1CCCCC1	74.3%	84.7%	105%	131%	86.8%	84.3%	70.9%	82.2%	99.9%	104%	81.1%	104%	86%	84.7%	104%	78.1%	105%	80.7%	87.6%	–
COc1ccc(C2CC(c3ccccc3)=NN2C(=O)c2cc(OC)c(OC)c(OC)c2)cc1O (stereo not given)	35.6%	27.4%	57.5%	49.4%	6.52% (active)	28%	-3.83% (active)	20.4%	–	25.8%	14.1%	81.8%	8.45% (active)	-9.96% (active)	49.9%	5.83% (active)	-15.7% (active)	66.2%	13.4%	29.5%
